From PubChem BioAssay (NCATS)
“And” between values parts separate entries of the source, which are not always exact repeats. Equal values may be shown once. Inconclusive results are not listed. Where a call stands in place of a potency, no number is given. The source holds several records for some structures; these can differ, active in one and inactive in another. The source made the active and inactive calls. Unless noted, calls come from the whole dose curve; as a rule, active = well fitted curve in the direction sought with a large enough effect; inconclusive = small, poorly fitted or top-dose-only effect, or another doubt; inactive = no such curve, though single readings can be large; an effect the other way counts as inactive or inconclusive.

Assays:
[1] = qHTS to identify inhibitors of the type 1 interferon - major histocompatibility complex class I in skeletal muscle: primary screen against the NCATS Mechanism Interrogation Plate v5.0 (MIPE) Libary (AID 1347411); note: nearly all actives have a fitted effect of over 65% in size; note: potency is the fitted concentration of half-maximal effect
Method in brief: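 Immortalized human C25cl48 myoblasts with HiBit knocked into endogenous HLA-B*08:01 were stimulated with 4.0 ng/ml IFN-beta and exposed to compounds (11-point 1:3 titration, top 46 uM final) for 24 hrs at 37 C; HiBiT lytic luminescence measured.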

[2] = target: Calcium and integrin-binding protein 1 (Homo sapiens) (UniProt Q99828); experiment: Primary qHTS for Identification of Calcium Integrin Binding Protein 1 (CIB1) Competitor (AID 1508620);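 note: GST tagged CIB1 binding a fluorescein labelled alphaIIb integrin peptide tracer; top concentration of the series differs between compounds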
Method in brief: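 Fluorescence polarization competition: CIB1-GST (1 uM final) preincubated with compound 15 min at room temperature, then FITC-labeled alphaIIb peptide (100 nM final) added for another 15 min. Polarization read at Ex 480/Em 540.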

[3] = Primary qHTS for inhibitors of nuclear receptor binding SET domain protein 2 (NSD2) in an isogenic RCH-ACV NSD2 p.E1099K mutant (9B) (AID 1645876); note: nearly all actives have a fitted effect of over 70% in size; note: potency is the fitted concentration of half-maximal effect
[4] = Primary qHTS for small molecule stabilizers of the endoplasmic reticulum resident proteome: Secreted ER Calcium Modulated Protein (SERCaMP) assay (AID 1508630)
Method in brief: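 GLuc-SERCaMP-expressing SH-SY5Y cells, pretreated 16 h with compound, are challenged with thapsigargin to empty ER calcium stores; after 4 h, coelenterazine is added directly to the medium and luminescence is imaged.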

[5] = target: Cytochrome P450 2D6 (Homo sapiens) (UniProt P10635); experiment: Cytochrome P450 family 2 subfamily D member 6 (CYP2D6) small molecule antagonists: luciferase biochemical (cell-free) qHTS assay (AID 1645840; active = well fitted curve in the direction sought with a large enough effect in the repeat runs; an effect the other way counts as inactive or inconclusive; note: nearly all actives have a fitted effect of over 55% in size; note: potency is the fitted concentration of half-maximal effect; for activity change, negative = inhibition: series mostly up to about 57 µM)
Method in brief: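 P450-Glo luminescent screen: recombinant CYP2D6 enzyme–proluciferin substrate mix preincubated with compound 10 min at room temperature, then NADPH regeneration added for 1 h at room temperature. Detection reagent added for 20 min; luciferin light read as relative luminescence units.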

[6] = target: Cytochrome P450 2C9 (Homo sapiens) (UniProt P11712); experiment: Cytochrome P450 family 2 subfamily C member 9 (CYP2C9) small molecule antagonists: luciferase biochemical (cell-free) qHTS assay (AID 1645842; active = well fitted curve in the direction sought with a large enough effect in the repeat runs; an effect the other way counts as inactive or inconclusive; note: nearly all actives have a fitted effect of over 55% in size; note: potency is the fitted concentration of half-maximal effect; for activity change, negative = inhibition: series mostly up to about 57 µM)
Method in brief: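 Luminescence, after 20 min with luciferin detection reagent, reflected CYP2C9 turnover during a 1 h NADPH-driven reaction at 37C. Enzyme-substrate mix contained 0.4% bovine serum albumin and was preincubated with compound 10 min at room temperature.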

[7] = target: N-terminal Xaa-Pro-Lys N-methyltransferase 1 (Homo sapiens) (UniProt Q9BV86); experiment: Confirmatory qHTS for Inhibitors of N-terminal methyltransferase 1 (NTMT1): MTaseGlo Assay (AID 1645874); note: potency is the fitted concentration of half-maximal effect; nearly all actives have a fitted effect of over 65% in size
Method in brief: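 qHTS format: NTMT1 125 nM, SAM 100 uM, peptide SPKRIA 1 uM final; 15 min compound preincubation, 30 min reaction at room temperature. MTase-Glo luminescence.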

[8] = target: Calcium and integrin-binding protein 1 (Homo sapiens) (UniProt Q99828); experiment: Confirmatory qHTS for Identification of Calcium Integrin Binding Protein 1 (CIB1) Competitor (AID 1508617); note: potency is the fitted concentration of half-maximal effect; nearly all actives have a fitted effect of over 65% in size
Method in brief: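 Compounds at up to 114 uM final met 1 uM GST-tagged CIB1 for 15 min at room temperature (HEPES pH 7.4, 5 mM CaCl2). FITC-labelled alphaIIb peptide, 100 nM, added; polarization read after 15 min more.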

Chain of Cytochrome P450 2D6 (Homo sapiens) (P10635 whole entry, looked up): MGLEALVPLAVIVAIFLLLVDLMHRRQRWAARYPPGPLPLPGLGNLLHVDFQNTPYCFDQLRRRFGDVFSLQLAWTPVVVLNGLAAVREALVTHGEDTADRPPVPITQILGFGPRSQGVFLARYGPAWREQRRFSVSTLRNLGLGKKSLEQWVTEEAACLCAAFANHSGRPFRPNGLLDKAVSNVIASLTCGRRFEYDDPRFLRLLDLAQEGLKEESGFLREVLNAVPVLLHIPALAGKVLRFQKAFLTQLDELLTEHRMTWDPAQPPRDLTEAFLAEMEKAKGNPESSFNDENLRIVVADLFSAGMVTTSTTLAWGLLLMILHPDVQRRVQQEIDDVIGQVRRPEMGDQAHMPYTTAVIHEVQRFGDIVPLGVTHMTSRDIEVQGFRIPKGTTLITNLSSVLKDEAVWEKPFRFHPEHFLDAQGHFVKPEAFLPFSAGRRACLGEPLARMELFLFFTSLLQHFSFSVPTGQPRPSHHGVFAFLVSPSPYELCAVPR
Chain of Calcium and integrin-binding protein 1 (Homo sapiens) (Q99828 whole entry, looked up): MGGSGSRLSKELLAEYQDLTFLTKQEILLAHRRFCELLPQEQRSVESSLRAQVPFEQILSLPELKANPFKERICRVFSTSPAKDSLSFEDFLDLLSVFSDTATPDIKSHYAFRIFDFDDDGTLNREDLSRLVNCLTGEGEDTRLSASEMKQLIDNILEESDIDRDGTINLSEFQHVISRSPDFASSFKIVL
Chain of Cytochrome P450 2C9 (Homo sapiens) (P11712 whole entry, looked up): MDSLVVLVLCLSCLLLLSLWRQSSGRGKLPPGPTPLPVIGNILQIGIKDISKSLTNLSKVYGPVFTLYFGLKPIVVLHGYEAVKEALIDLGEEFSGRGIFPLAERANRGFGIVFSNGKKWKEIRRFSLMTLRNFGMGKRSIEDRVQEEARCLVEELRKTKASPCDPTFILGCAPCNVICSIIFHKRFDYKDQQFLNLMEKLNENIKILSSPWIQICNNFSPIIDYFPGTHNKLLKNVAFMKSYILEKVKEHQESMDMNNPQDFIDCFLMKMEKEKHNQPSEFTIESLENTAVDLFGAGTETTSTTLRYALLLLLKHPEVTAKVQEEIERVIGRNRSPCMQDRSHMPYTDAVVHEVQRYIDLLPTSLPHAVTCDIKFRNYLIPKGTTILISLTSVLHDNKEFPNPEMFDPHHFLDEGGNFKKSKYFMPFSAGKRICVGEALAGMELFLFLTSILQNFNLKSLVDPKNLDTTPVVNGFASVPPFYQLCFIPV
Chain of N-terminal Xaa-Pro-Lys N-methyltransferase 1 (Homo sapiens) (Q9BV86 whole entry, looked up): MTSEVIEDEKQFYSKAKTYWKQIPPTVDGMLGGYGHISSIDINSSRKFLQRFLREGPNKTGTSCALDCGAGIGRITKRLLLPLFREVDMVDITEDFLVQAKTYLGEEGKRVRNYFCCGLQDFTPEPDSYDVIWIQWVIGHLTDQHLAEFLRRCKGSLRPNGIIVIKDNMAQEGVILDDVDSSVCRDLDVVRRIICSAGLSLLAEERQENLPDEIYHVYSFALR

**Q.** Which Potency [1] does the source give for `O=C(NCCS(=O)(=O)c1ccc(C(F)(F)F)cn1)c1ccc(Cl)cc1` here?
**A.** inactive

**Q.** What about the outcome [2] of the same compound?
**A.** inactive

**Q.** What about the Potency [3] of the same compound?
**A.** inactive

**Q.** Which results are given for `CC[C@@]1(O)C(=O)OCc2c1cc1n(c2=O)Cc2cc3cc(O)ccc3nc2-1`?
**A.** Potency [1]: 3.3 µM (active); outcome [2]: inactive; Potency [4]: inactive; Potency [3]: 20.9 nM (active)

**Q.** Which Potency [1] does the source give for `CC[C@@H]1C(=O)N(C)c2cnc(Nc3ccc(C(=O)NC4CCC(N5CCN(CC6CC6)CC5)CC4)cc3OC)nc2N1C(C)C` (stereo partly specified) here?
**A.** 6.58 µM (active)

**Q.** And the outcome [2]?
**A.** inactive

**Q.** And the Potency [5]?
**A.** inactive

**Q.** And the Potency [6]?
**A.** 7.56 µM (active) and 12 µM (active)

**Q.** What about the Potency [3] of the same compound?
**A.** 36.5 nM (active) and 16.3 nM (active) and 41.7 nM (active)

**Q.** What does the source list for `O=C(CCCCCCC(=O)Nc1ccc([C@H]2O[C@@H](CSc3nc(-c4ccccc4)c(-c4ccccc4)o3)C[C@@H](c3ccc(CO)cc3)O2)cc1)NO`?
**A.** activity change, negative = inhibition [1]: 14.6% [at 8.44 µM] (inactive); outcome [2]: inactive; Potency [3]: 2.58 µM (active) and 4.28 µM (active)

**Q.** What does the source list for `C1Cc2[nH]nc(-c3nn[nH]n3)c2C1`?
**A.** Potency [1]: inactive; outcome [2]: inactive; Potency [5]: inactive; Potency [6]: inactive; Potency [3]: inactive

**Q.** What does the source list for `Cc1cn(-c2cc(NC(=O)c3ccc(C)c(Nc4nccc(-c5cccnc5)n4)c3)cc(C(F)(F)F)c2)cn1`?
**A.** Potency [1]: inactive; outcome [2]: inactive; Potency [3]: 8.2 µM (active) and 11.8 µM (active)

**Q.** Which results are given for `O=C(NC1CCNCC1)c1[nH]ncc1NC(=O)c1c(Cl)cccc1Cl`?
**A.** Potency [1]: 0.262 µM (active); outcome [2]: inactive; Potency [3]: 662 nM (active)

**Q.** For `Cc1nc(Nc2n[nH]c3c2CN(C(=O)N[C@H](CN(C)C)c2ccccc2)C3(C)C)c2sccc2n1`, which Potency [1] is on record?
**A.** 0.0523 µM (active)

**Q.** And the outcome [2]?
**A.** inactive

**Q.** What about the Potency [4] of the same compound?
**A.** inactive

**Q.** What about the Potency [3] of the same compound?
**A.** 10.3 nM (active) and 11.8 nM (active)

**Q.** With `O=C(O)CCCc1c[nH]c2ccccc12` as the compound, how does the Potency [1] read?
**A.** inactive

**Q.** And the outcome [2]?
**A.** inactive

**Q.** What about the Potency [3] of the same compound?
**A.** inactive

**Q.** Which results are given for `CN(C)CCCN=c1c2ccccc2n(C)c2[nH]c(=O)n(C)c(=O)c12`?
**A.** Potency [1]: 16.5 µM (active); outcome [2]: inactive; Potency [3]: 13200 nM (active)

**Q.** With `COCCOc1ccc2c(c1)ncn2-c1ccc2cccc(N3CCC(N)CC3)c2n1` as the compound, how does the Potency [1] read?
**A.** 1.86 µM (active)

**Q.** What about the outcome [2] of the same compound?
**A.** inactive

**Q.** And the Potency [3]?
**A.** 2.3 µM (active) and 2.09 µM (active)

**Q.** With `N#Cc1c(O)c2c(-c3ccc(-c4ccccc4O)cc3)csc2[nH]c1=O` as the compound, how does the Potency [1] read?
**A.** inactive

**Q.** What about the outcome [2] of the same compound?
**A.** inactive

**Q.** What about the Potency [3] of the same compound?
**A.** inactive

**Q.** Which Potency [1] does the source give for `Nc1nc(NCCNc2ncc(-n3ccnc3)c(-c3ccc(Cl)cc3Cl)n2)ccc1[N+](=O)[O-]` here?
**A.** 14.7 µM (active)

**Q.** And the outcome [2]?
**A.** inactive

**Q.** And the Potency [5]?
**A.** 1.69 µM (active)

**Q.** What about the Potency [6] of the same compound?
**A.** 0.134 µM (active)

**Q.** And the Potency [3]?
**A.** 5.15 µM (active) and inactive

**Q.** Which Potency [1] does the source give for `CC1(C)CCC(c2ccc(Cl)cc2)=C(CN2CCN(c3ccc(C(=O)NS(=O)(=O)c4ccc(N[C@H](CCN5CCOCC5)CSc5ccccc5)c(S(=O)(=O)C(F)(F)F)c4)cc3)CC2)C1` here?
**A.** inactive

**Q.** And the outcome [2]?
**A.** inactive

**Q.** What about the Potency [4] of the same compound?
**A.** inactive

**Q.** What about the Potency [3] of the same compound?
**A.** 1.03 µM (active) and 1.18 µM (active)

**Q.** With `CCc1c2c(nc3ccc(O)cc13)-c1cc3c(c(=O)n1C2)COC(=O)[C@]3(O)CC` as the compound, how does the Potency [1] read?
**A.** 1.17 µM (active)

**Q.** And the outcome [2]?
**A.** inactive

**Q.** And the Potency [4]?
**A.** inactive

**Q.** What about the Potency [3] of the same compound?
**A.** 8.3 nM (active)

**Q.** What does the source list for `C=CC(=O)Nc1cc2c(Nc3ccc(F)c(Cl)c3)ncnc2cc1C#CC(C)(C)N1CCN(C)CC1`?
**A.** Potency [1]: 8.29 µM (active); Potency [3]: 2630 nM (active)

**Q.** What does the source list for `Cc1ccc(C(=O)Nc2cccc(C(F)(F)F)c2)cc1-c1ccc2nc(NCCN3CCOCC3)ncc2c1`?
**A.** Potency [1]: 5.87 µM (active); Potency [4]: inactive; Potency [5]: 12 µM (active); Potency [6]: 1.69 µM (active); Potency [3]: 1.45 µM (active) and 2.63 µM (active)

**Q.** For `Cc1c(Cn2c(C)nc3c(C(=O)O)cc(N4CCOCC4)cc32)cccc1C(F)(F)F`, which Potency [1] is on record?
**A.** inactive

**Q.** What about the Potency [4] of the same compound?
**A.** inactive

**Q.** And the Potency [6]?
**A.** inactive

**Q.** Which results are given for `CCN1CCN(Cc2ccc(-c3cc4c(N[C@H](C)c5ccccc5)ncnc4[nH]3)cc2)CC1`?
**A.** Potency [1]: 18.6 µM (active); outcome [2]: inactive; Potency [3]: 9340 nM (active)

**Q.** Which Potency [1] does the source give for `C#Cc1cccc(Nc2ncnc3cc(OC)c(OCCCCCCC(=O)NO)cc23)c1` here?
**A.** 1.65 µM (active)

**Q.** What about the Potency [4] of the same compound?
**A.** inactive

**Q.** And the Potency [5]?
**A.** 4.77 µM (active)

**Q.** And the Potency [6]?
**A.** 10.7 µM (active)

**Q.** And the Potency [7]?
**A.** 31.2 µM (active)

**Q.** And the Potency [3]?
**A.** 515 nM (active) and 590 nM (active)

**Q.** For `O=C(c1cncc(Br)c1)N1CCC(N2CCCC2)CC1`, which Potency [1] is on record?
**A.** inactive

**Q.** And the outcome [2]?
**A.** inactive

**Q.** What about the Potency [3] of the same compound?
**A.** inactive

**Q.** What does the source list for `Cc1coc2c1C(=O)C(=O)c1c-2ccc2c1CCCC2(C)C`?
**A.** Potency [8]: 39.8 µM (active); outcome [2]: inactive; Potency [4]: inactive; Potency [5]: 23.9 µM (active); Potency [3]: inactive

**Q.** With `COc1cc(C(=O)N2CCC(N3CCN(C)CC3)CC2)ccc1Nc1ncc2c(n1)N(C)c1ccccc1C(=O)N2C` as the compound, how does the Potency [1] read?
**A.** 23.4 µM (active)

**Q.** And the Potency [5]?
**A.** inactive

**Q.** And the Potency [3]?
**A.** 1.15 µM (active) and 1.48 µM (active)

**Q.** Which Potency [1] does the source give for `Cc1cn2cc(C(=O)N(C)CCO)cc(N[C@@H]3CCOc4cccc(C)c43)c2n1` here?
**A.** inactive

**Q.** And the Potency [3]?
**A.** inactive

**Q.** Which results are given for `CCOC(=O)C1=C(C)NC2=C(C(=O)CC(C)(C)C2)C1c1ccc(-c2ccccc2)cc1` (stereo unspecified)?
**A.** Potency [1]: 3.3 µM (active); Potency [5]: inactive; Potency [6]: 2.68 µM (active)

**Q.** What does the source list for `O=C(O)c1ccc2c(c1)nc(Nc1cccc(Cl)c1)c1ccncc12`?
**A.** Potency [1]: 16.5 µM (active); Potency [4]: inactive; Potency [5]: inactive; Potency [6]: 12 µM (active); Potency [7]: 28.2 µM (active); Potency [3]: 4.59 µM (active) and 2.95 µM (active)
